Measured values: ChEMBL document CHEMBL1157539, “Thousands of chemical starting points for antimalarial lead identification” (Nature, 2010)

Experiments:
Format in all cases: functional
[1] = system: Plasmodium falciparum; experiment: GSK_TCMDC: Inhibition of Plasmodium falciparum 3D7 in whole red blood cells, using parasite LDH activity as an index of growth. Test compounds present at 2uM
[2] = system: Plasmodium falciparum; experiment: GSK_TCMDC: Inhibition of Plasmodium falciparum Dd2 in whole red blood cells, using parasite LDH activity as an index of growth. Test compounds present at 2uM
[3] = system: HepG2; experiment: GSK_TCMDC: Percent inhibition of human HepG2 cell line. Test compounds present at 10uM.

SMILES | Inhibition [1] [%] | Inhibition [2] [%] | Inhibition [3] [%]
O=C(O)C(F)(F)F.Oc1ccc(-c2nc3c(N4CCN(Cc5ccccc5)CC4)cccc3n2C2CCNCC2)cc1 | 85 | 7 | 0
COc1ccc(Cl)cc1NC(=O)Nc1ccnc2ccccc12 | 100 | 44 | 13
CC(NCC(O)Cn1c2ccccc2c2ccccc21)c1ccccc1.O=C(O)c1ccccc1 (configuration not stated) | 96 | 85 | 37
COc1ccccc1CCNc1nc(C)cc(N[C@@H](Cc2ccccc2)C(=O)NCCOc2ccccc2)n1.O=C(O)C(F)(F)F | 100 | 76 | 20
CCNc1cc(C(=O)N[C@@H](Cc2ccccc2)[C@H](O)CNCCC(C)(C)C)c(F)c(N2CCCCS2(=O)=O)c1.O=CO | 98 | 93 | 2
OC(CNCc1ccco1)Cn1c2ccc(Br)cc2c2cc(Br)ccc21 (configuration not stated) | 92 | 72 | 10
COc1ccc(C(=O)NC(c2ccc(Cl)cc2Cl)c2cc(Cl)c3cccnc3c2O)cc1 (configuration not stated) | 84 | 48 | 46
CCc1cc(NC(=O)Nc2ccnc3ccccc23)ccc1OC.Cl | 85 | 24 | 0
CCCCC(CCCC)CN1C(=O)C(c2ccccc2)(c2ccccc2)N=C1N.O=CO | 96 | 96 | 28
COc1cc(NC(=O)N2CCc3ccc(OCCC4CCCN4C)cc32)cc(C(F)(F)F)c1.O=C(O)C(F)(F)F (configuration not stated) | 100 | 42 | 5
Cc1cc(N(C)C)nc(Nc2ccc(NC(=O)c3ccccc3Cl)cc2)n1 | 88 | 31 | 3
COCCNCc1cccc(-c2ccc3c(Nc4ccc(Oc5ccccc5)cc4)ccnc3c2)c1 | 100 | 99 | 25
Cc1cc(N/N=C/c2cccc([N+](=O)[O-])c2)c2ccc(C(F)(F)F)cc2n1 | 100 | 51 | 2
N#Cc1ccc(C(=O)Nc2cccc(-c3ccc(CN4CCCC4)cc3)c2)cc1.O=C(O)C(F)(F)F | 99 | 0 | 13
Cn1nc(-c2ccc(NC(=O)Nc3cc(C(F)(F)F)cc(C(F)(F)F)c3)c(F)c2)c2cnc(NCCN3CCOCC3)nc21.O=C(O)C(F)(F)F | 94 | 37 | 43
CC(=O)Nc1ccc(C(=O)Nc2cccc(-c3ccc(-c4nc5cc(C(F)(F)F)ccc5[nH]4)cc3)c2)cn1 | 100 | 100 | 46
Cc1ccc2sc(N(CCCn3ccnc3)C(=O)c3ccco3)nc2c1C.Cl | 93 | 98 | 9
Fc1ccc2[nH]ccc(=NN=Cc3ccccc3Cl)c2c1 | 100 | 39 | 3
CC(C)CNCc1cccc(-c2ccccc2CN(C(=O)NCCc2ccccc2)C2CCN(Cc3ccccc3)CC2)c1.O=C(O)C(F)(F)F | 89 | 82 | 42
CC(=O)Nc1cccc(C(=O)Nc2ccc(-c3ccc(-c4nc5cccc(C)c5[nH]4)s3)cc2)c1 | 93 | 20 | 94
Cl.Oc1cccc(Nc2ccnc3cc(-c4cc5ccccc5o4)ccc23)c1 | 100 | 71 | 9
Cc1ccc(Nc2ccnc3ccc(C(F)(F)F)cc23)cc1O.O=C(O)C(F)(F)F | 100 | 69 | 23
CCN(CC)C(=S)N/N=C1/C(=O)Nc2c(C)cccc21 | 94 | 69 | 28
O=C(O)C(F)(F)F.O=[N+]([O-])c1cccc(CNCC2CCN(Cc3ccc(O)cc3)CC2)c1 | 98 | 5 | 8
COc1ccc(CNC(=O)c2cnc3cc(-c4c(C)noc4C)ccc3c2Nc2ccccc2C(C)(C)C)cc1.Cl | 99 | 69 | 9
CCCCCN1CCC(CNS(=O)(=O)c2ccc(C(=O)Nc3cccc(C(F)(F)F)c3)cc2)CC1.O=C(O)C(F)(F)F | 98 | 13 | 13
Cl.O=C(c1ccc(Cl)c(Cl)c1)N1CCc2c([nH]c3ccccc23)C1CN1CCCC1 (configuration not stated) | 94 | 16 | 83
O=C(Nc1ccc(Cl)c(Cl)c1)Nc1ccccc1N1CCNCC1.O=C(O)C(F)(F)F | 100 | 22 | 17
Cc1cc(F)ccc1C1CCN(CCCCNC(=O)c2ccc(NC(=O)c3ccc(Cl)cc3)cc2)CC1 | 100 | 79 | 19
